# From the supplement of paper PMC11732987, “Enantioselective OTUD7B fragment discovery through chemoproteomics screening and high-throughput optimisation” (Communications Chemistry, 2025)
# Unmarked numbers belong to inactive results.
# Assays:
# Assay in all cases: log2 ratio of Biotin-Ahx-Ub-VS probe labelling (fragment/DMSO); higher = less target engagement (more negative = stronger competition), active = hit call of the paper (q ≤ 0.05, log2 ratio ≤ -1)
# Conditions in all cases: compound concentration: 200 uM; treatment time: 3 h
# OTUD6B = target: T1, OTUD6B (UniProt Q8N6M0)
# T1 sequence (whole entry): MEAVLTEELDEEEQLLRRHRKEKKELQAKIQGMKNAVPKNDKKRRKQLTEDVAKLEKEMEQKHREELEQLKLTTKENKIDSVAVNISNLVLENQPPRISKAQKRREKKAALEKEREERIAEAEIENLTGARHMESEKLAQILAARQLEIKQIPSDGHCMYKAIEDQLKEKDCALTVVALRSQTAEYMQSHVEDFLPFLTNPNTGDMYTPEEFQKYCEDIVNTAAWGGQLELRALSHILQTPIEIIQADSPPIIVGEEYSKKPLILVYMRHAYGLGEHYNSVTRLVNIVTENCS
# Summary of the method: (§1)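 Lysate from HEK293T cells, 495 µg per sample in Tris/CHAPS/IGEPAL buffer with protease inhibitors, was treated for 3 h in triplicate with fragment at 200 µM or vehicle. Biotin-Ahx-Ub-VS was next added at 0.5 µM final for 1 h. The labelled DUBs were enriched with NeutrAvidin, digested with LysC and trypsin, and run by diaPASEF LC-MS/MS, with values given as average log2 fragment/vehicle ratios by unpaired t-test on global-median-normalised Spectronaut quantities of proteins with ≥2 unique peptides.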
# OTUD7B = target: T2, OTUD7B (UniProt Q6GQQ9)
# T2 sequence (whole entry): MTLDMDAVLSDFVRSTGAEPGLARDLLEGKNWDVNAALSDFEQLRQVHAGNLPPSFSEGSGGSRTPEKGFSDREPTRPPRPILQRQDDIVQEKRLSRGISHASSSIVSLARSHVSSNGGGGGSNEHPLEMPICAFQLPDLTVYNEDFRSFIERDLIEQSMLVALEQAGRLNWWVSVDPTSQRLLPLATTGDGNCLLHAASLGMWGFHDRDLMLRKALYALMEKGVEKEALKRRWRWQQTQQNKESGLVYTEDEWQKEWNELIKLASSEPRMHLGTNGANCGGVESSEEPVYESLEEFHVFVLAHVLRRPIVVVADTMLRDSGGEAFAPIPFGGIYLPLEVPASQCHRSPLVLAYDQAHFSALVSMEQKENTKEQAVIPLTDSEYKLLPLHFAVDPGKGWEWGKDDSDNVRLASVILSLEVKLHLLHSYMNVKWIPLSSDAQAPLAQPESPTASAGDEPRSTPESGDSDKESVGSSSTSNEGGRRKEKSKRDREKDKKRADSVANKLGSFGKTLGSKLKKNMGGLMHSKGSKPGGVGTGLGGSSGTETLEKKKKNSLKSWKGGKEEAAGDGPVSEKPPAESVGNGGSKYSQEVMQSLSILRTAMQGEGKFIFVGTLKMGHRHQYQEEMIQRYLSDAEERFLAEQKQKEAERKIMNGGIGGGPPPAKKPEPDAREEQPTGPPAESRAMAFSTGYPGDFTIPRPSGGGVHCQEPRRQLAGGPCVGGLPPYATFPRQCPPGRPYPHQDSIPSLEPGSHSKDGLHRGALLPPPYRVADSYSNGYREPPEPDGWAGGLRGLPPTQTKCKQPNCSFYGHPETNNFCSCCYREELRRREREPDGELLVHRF
# Summary of the method: as §1
# PRPF8 = PRPF8 (UniProt Q6P2Q9)
# Summary of the method: as §1
# PSMD7 = target: T3, PSMD7 (UniProt P51665)
# T3 sequence (whole entry): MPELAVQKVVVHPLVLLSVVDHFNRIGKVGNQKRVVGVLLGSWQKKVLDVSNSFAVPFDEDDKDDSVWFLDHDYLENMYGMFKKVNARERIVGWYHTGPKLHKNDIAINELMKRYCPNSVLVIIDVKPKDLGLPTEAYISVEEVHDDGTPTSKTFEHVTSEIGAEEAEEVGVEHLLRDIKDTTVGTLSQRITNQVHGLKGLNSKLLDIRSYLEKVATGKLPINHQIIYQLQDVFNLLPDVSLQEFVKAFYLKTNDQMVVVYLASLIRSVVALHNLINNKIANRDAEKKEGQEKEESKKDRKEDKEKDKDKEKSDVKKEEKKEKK
# Summary of the method: as §1
# UCHL1 = UCHL1 (UniProt P09936)
# Sequence of UCHL1 (P09936 whole entry, looked up): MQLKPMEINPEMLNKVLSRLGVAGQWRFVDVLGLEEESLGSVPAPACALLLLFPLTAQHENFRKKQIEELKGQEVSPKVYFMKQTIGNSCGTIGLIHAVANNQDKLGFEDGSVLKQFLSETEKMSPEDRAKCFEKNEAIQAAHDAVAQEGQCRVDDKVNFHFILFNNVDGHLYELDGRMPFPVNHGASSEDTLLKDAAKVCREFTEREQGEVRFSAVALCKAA
# Summary of the method: as §1
# UCHL3 = target: T4, UCHL3 (UniProt P15374)
# T4 sequence (whole entry): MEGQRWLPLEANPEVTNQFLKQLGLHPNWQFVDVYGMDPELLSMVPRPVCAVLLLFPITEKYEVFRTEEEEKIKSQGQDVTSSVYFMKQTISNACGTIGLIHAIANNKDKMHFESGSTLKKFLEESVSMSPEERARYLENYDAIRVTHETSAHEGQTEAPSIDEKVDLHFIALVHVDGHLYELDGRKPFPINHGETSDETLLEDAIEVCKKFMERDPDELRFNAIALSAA
# Summary of the method: as §1
# UCHL5 = target: T5, UCHL5 (UniProt Q9Y5K5)
# T5 sequence (whole entry): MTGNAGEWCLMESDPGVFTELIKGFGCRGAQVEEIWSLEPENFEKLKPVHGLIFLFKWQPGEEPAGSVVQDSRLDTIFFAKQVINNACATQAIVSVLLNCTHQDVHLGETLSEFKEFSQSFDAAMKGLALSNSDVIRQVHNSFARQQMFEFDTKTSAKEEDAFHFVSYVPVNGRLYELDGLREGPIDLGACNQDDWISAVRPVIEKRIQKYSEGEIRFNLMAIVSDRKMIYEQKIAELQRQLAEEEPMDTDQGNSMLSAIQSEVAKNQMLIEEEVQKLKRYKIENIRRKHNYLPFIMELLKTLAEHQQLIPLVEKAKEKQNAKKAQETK
# Summary of the method: as §1
# USP10 = USP10 (UniProt Q14694)
# Sequence of USP10 (Q14694 whole entry): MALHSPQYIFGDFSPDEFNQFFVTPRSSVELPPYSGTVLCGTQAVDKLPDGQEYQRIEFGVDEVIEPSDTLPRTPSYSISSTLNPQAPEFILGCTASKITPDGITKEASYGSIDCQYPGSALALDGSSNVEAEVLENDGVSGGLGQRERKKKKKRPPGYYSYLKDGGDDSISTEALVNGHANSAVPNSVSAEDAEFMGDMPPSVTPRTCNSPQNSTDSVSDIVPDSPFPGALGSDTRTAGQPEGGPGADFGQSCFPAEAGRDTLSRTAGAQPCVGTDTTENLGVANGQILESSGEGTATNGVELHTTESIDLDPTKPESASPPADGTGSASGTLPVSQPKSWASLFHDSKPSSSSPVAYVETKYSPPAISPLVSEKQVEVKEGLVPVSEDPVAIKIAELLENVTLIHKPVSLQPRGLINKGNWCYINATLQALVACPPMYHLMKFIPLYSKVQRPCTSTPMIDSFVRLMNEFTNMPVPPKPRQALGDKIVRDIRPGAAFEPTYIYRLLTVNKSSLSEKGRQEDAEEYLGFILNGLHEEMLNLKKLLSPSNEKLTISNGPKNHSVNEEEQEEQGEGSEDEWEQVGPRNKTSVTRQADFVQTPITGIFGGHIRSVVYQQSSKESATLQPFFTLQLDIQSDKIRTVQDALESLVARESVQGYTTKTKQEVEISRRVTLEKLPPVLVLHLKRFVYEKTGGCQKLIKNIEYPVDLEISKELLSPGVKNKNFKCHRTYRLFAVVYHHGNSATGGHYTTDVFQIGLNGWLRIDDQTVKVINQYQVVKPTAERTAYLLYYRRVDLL
# Summary of the method: as §1
# USP15 = target: T6, USP15 (UniProt Q9Y4E8)
# T6 sequence (whole entry): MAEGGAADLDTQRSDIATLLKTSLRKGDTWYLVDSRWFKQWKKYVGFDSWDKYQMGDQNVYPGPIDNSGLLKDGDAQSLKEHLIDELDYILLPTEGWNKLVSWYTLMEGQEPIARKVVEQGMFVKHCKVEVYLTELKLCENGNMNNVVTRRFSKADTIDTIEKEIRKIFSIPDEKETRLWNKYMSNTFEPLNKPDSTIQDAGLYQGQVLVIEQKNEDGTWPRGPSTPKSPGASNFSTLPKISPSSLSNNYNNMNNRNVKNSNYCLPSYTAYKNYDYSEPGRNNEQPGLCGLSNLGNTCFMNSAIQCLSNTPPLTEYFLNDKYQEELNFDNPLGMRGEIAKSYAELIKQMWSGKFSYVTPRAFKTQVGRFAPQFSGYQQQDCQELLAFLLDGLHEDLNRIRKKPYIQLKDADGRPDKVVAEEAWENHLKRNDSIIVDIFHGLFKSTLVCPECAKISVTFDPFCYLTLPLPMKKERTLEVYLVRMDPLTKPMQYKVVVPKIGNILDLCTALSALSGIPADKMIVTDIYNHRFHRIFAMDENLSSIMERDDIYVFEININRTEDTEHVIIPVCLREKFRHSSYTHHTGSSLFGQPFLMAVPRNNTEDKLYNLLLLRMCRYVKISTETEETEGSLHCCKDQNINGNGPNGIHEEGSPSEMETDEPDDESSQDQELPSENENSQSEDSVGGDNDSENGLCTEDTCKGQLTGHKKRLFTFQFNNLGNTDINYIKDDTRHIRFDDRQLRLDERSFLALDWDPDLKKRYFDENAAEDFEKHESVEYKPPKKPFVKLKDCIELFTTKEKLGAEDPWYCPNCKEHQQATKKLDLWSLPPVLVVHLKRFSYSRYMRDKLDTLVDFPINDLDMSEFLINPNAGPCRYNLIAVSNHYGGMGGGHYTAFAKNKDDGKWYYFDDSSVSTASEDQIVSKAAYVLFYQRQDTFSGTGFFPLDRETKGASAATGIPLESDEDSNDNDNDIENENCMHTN
# Summary of the method: as §1
# USP16 = USP16 (UniProt Q9Y5T5)
# Sequence of USP16 (Q9Y5T5 whole entry, looked up): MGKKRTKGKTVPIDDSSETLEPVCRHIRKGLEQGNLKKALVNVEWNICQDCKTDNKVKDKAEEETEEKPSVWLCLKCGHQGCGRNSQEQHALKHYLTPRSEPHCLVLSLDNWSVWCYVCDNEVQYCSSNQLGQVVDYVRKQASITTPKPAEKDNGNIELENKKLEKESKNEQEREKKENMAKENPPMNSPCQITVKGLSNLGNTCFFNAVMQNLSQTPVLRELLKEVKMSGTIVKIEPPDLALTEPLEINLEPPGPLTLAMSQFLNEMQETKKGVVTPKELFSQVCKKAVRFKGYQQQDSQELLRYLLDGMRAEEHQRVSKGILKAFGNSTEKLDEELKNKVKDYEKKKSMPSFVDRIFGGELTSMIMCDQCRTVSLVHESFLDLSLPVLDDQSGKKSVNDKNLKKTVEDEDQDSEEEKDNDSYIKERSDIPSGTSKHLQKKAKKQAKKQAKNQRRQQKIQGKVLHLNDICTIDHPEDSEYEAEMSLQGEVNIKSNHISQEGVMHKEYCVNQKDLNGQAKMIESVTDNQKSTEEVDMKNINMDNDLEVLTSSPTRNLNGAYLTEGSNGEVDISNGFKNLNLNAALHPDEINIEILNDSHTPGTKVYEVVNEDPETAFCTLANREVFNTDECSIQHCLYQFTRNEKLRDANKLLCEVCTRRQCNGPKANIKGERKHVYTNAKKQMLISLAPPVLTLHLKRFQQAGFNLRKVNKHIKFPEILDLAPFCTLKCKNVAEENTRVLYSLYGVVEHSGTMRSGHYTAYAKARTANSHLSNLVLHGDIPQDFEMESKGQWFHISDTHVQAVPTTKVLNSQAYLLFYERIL
# Summary of the method: as §1
structure (smiles),measurement,setting,value
Cc1nc(CN2CCN(C(=O)CCl)CC2)cs1,log2 ratio of Biotin-Ahx-Ub-VS probe labelling,OTUD6B,-0.238
same,log2 ratio of Biotin-Ahx-Ub-VS probe labelling,OTUD7B,-0.265
same,log2 ratio of Biotin-Ahx-Ub-VS probe labelling,PRPF8,0.211
same,log2 ratio of Biotin-Ahx-Ub-VS probe labelling,PSMD7,-0.333
same,log2 ratio of Biotin-Ahx-Ub-VS probe labelling,UCHL1,-1.72 (active)
same,log2 ratio of Biotin-Ahx-Ub-VS probe labelling,UCHL3,-0.051
same,log2 ratio of Biotin-Ahx-Ub-VS probe labelling,UCHL5,-0.0894
same,log2 ratio of Biotin-Ahx-Ub-VS probe labelling,USP10,-0.0627
same,log2 ratio of Biotin-Ahx-Ub-VS probe labelling,USP15,-0.32
same,log2 ratio of Biotin-Ahx-Ub-VS probe labelling,USP16,-0.55
